# ELG1 DNA repair = ELG1-dependent DNA repair inhibition; HEK293T ELG1-luciferase reporter, luminescence, 16 h; DNA damage induced by 5-fluorouridine; Potency, µM (top dose mostly 46.1 µM), most hits filed as inhibitors; actives 2.3% (n = 330,000); AID 504467; further: nearly all actives have a fitted effect of over 55% in size
#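 Luminescence from the luciferase reporter, measured 30 min after ONE-Glo reagent at room temperature, was the read-out. Beforehand, 2,000 cells per well were exposed for 16 hr at 37 °C to 5-fluorouridine together with compound or vehicle.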
# DT40 TDP1 no CPT = qHTS for Inhibitors of human tyrosyl-DNA phosphodiesterase 1 (TDP1): qHTS in cells in absence of CPT | DT40 Tdp1-/- hTDP1 cells, no CPT, ATP luminescence, 48 h | Potency, µM (doses to about 46.2 µM), actives largely listed as inhibitors | actives 15% (n = 420,000) | AID 686978, 2013; further: nearly all actives have a fitted effect of over 55% in size
#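 Growth kinetics read by CellTiter-Glo luminescence after ≥48 hr at 37 °C. Cells: DT40 Tdp1-/- stably carrying human TDP1, 400 per well, compound exposure in the absence of CPT (DMSO vehicle).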
# HT1080 IDH1KD tx = toxicity to HT-1080 IDH1 knockdown cells (counter line) | HT-1080 IDH1 knockdown viability, ATP luminescence, 48 h | Potency, µM (titrated, usually from 46.1 µM), usual class: cytotoxic | actives 2% (n = 360,000) | AID 686971
#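 Cytotoxicity counter-line: IDH1KD HT-1080, 48 h, CellTiter-Glo. Curves classed by r2, magnitude and activity.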
# IL1B secr inh = inhibitors of inflammasome signaling (IL-1 beta secretion). activity change, % at 57.5 µM. actives 4.7% (n = 360,000). THP-1 LPS/ATP IL-1B secretion, AlphaLISA, 16 h; active compounds read low; in the data active means activity change below about -50%; inconclusive means mostly about -30% to -49%
#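 THP-1 cells pretreated 1 hr with compounds (up to 57.5 uM final), then stimulated with LPS (250 ng/mL final) plus ATP (1.25 mM final); secreted IL-1B measured by AlphaLISA after 16 hr, decreased signal indicating inhibition.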
# HT1080-NT tox = kills 2HG-producing HT-1080-NT fibrosarcoma cells. HT-1080-NT fibrosarcoma viability, CellTiter-Glo ATP luminescence, 48 h. actives 1.6% (n = 360,000). Potency, µM (doses to about 46.1 µM), most hits filed as cytotoxic;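 further: NT is the 2HG producing partner of a matched IDH1 knockdown line; nearly all actives have a fitted effect of over 55% in size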
#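 Luminescent CellTiter-Glo readout after 48 hours of compound exposure at 37 degrees C defined viability of HT-1080-NT cells. Activity was normalized to DMSO wells and cell-free media wells; concentration-response curves were fitted and assigned curve classes.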
# DT40 TDP1 CPT = DT40-hTDP1 cell growth loss with CPT. AID 686979. Potency, µM (series often up to 46.2 µM), actives largely listed as inhibitors. chicken DT40 Tdp1-/-;hTDP1 cells + 20 nM CPT, ATP luminescence, 48 h. actives 12% (n = 420,000); further: nearly all actives have a fitted effect of over 55% in size
#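 Chicken DT40 Tdp1-/- cells complemented with human TDP1, 400 cells/well, exposed to compounds plus 20 nM camptothecin for at least 48 h at 37 C; viability read as ATP content by CellTiter-Glo luminescence.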
# Numbers stand for hits; . = inactive; ? = inconclusive; / = not tested or not shown; [ ] = another dose, or the depositor's remark. Only some compounds are listed: those with a hit (about 19% of all), similar ones and a draw of the others. Unless noted, the call rests on the fitted dose curve; in most records, active means well fitted curve in the direction sought with a large enough effect; inconclusive means small, poorly fitted or top-dose-only effect, or another doubt; inactive means no such curve, though single readings can be large; an effect the other way counts as inactive or inconclusive.
SMILES,ELG1 DNA repair,DT40 TDP1 no CPT,HT1080 IDH1KD tx,IL1B secr inh,HT1080-NT tox,DT40 TDP1 CPT
CCC(=O)N1Cc2cc(C(=O)N(C)C)nc(-c3cccc(-c4cncnc4)c3)c2[C@@H]1CCO,/,.,.,.,.,.
C=C1C=C(C(F)F)n2ncc(C(=O)Nc3ccc(Br)cc3C(F)(F)F)c2N1,/,.,/,/,/,.
COc1ccc(-c2cc(C(F)(F)F)nc(SCC(=O)N3CCOCC3)n2)cc1OC,8.2µM,?,.,?,.,.
COc1ccc(S(=O)(=O)N(C)C[C@H]2Oc3ncc(C#CC4(O)CCCC4)cc3C(=O)N([C@@H](C)CO)C[C@@H]2C)cc1,/,?,.,.,.,9.2µM
COc1ccccc1NC(=O)C1=C(C)Nc2nc3ccccc3n2C1c1cccc(OC)c1OC (stereo not given),/,?,/,/,/,16.4µM
CCOC(=O)C1CCN(C(c2cccc(F)c2)c2c(O)cc(C)n(Cc3ccco3)c2=O)CC1 (stereo not given),/,.,/,/,/,.
CCOC(=O)c1cc2c(=O)n3cccc(C)c3nc2n(Cc2ccco2)c1=NC(=O)c1ccc(C)cc1,/,.,.,.,.,.
O=c1oc2c(CN3CCCCC3)c(O)ccc2cc1-c1nc2ccccc2[nH]1,?,.,.,.,.,.
CCCNC(=O)c1onc(CSc2cccc(OC)c2)c1C(=O)NCCC,.,.,.,.,.,.
CC1(C)c2ccccc2N2CC(=O)NC21/C=C/c1ccco1 (stereo not given),.,23µM,.,.,.,?
C=CC[C@H](CC(=O)NCCO)C(=O)N[C@H](COC(=O)[C@H](CC=C)CC(=O)OC(C)(C)C)c1ccccc1,.,.,.,.,.,.
COC(=O)c1cc(-c2ccc(C)cc2)n[nH]1,?,.,.,.,.,.
CC1Cc2nc(SCC(=O)NC3CCCCC3)n(C)c(=O)c2S1 (stereo not given),.,.,.,.,.,.
Cc1cc(C)c(C)c(S(=O)(=O)Nc2cccc(S(=O)(=O)Nc3ccccc3C(=O)O)c2)c1C,.,.,.,.,.,.
COc1ccc(S(=O)(=O)c2cn(CC(=O)Nc3cc(C)ccc3C)c3ccccc3c2=O)cc1,/,.,/,/,/,.
CCCC(=O)Nc1nc2ccc(NC(=O)c3ccc(Br)o3)cc2s1,?,23µM,.,-61,.,?
OC1c2cc(Br)ccc2N=C2CCCN21 (stereo not given),?,18.4µM,.,-97.5,?,11.6µM
COc1ccc(NC(=O)c2cc(-c3ccccc3Cl)on2)cc1,?,?,.,.,.,.
N/C(=N\S(=O)(=O)c1cc(C(F)(F)F)cc(C(F)(F)F)c1)c1ccc(Cl)cc1,?,20.6µM,?,.,?,18.4µM
CCC(C)C(CO)NCCCn1cnc2c(OC)ncnc21 (stereo not given),/,.,.,.,?,.
COc1ccc(Cl)cc1C(=O)NCc1nnnn1-c1ccccc1,/,.,/,/,/,.
Cc1ccc2[nH]c(=O)c(CN(Cc3ccccc3)C(=S)NCCCN(C)C)cc2c1,?,?,16µM,-87,18µM,?
Cc1ccc(-c2cc(-c3coc4ccccc4c3=O)c3c(n2)-c2ccccc2OC3)cc1,/,.,/,/,/,?
Cc1cc(C)nc(NC(=NCCc2c[nH]c3ccccc23)NC(=O)Nc2ccc(Cl)cc2)n1,?,23µM,?,.,.,23µM
CC(=O)c1ccc(N2CCN(S(=O)(=O)c3c(C)nc4sc(C)cn4c3=O)CC2)cc1,/,.,/,/,/,.
SMILES,ELG1 DNA repair,DT40 TDP1 no CPT,HT1080 IDH1KD tx,IL1B secr inh,HT1080-NT tox,DT40 TDP1 CPT
CCCc1nn2c(=O)cc(COC(=O)c3ccccc3NC(=O)c3ccc(OCC)cc3)nc2s1,/,.,/,/,/,.
O=C(NCC(c1ccco1)S(=O)(=O)c1ccc(Cl)cc1)c1ccc(C(F)(F)F)cc1 (stereo not given),/,11.6µM,/,/,/,9.2µM
Cc1cc2c3c(c1)C1(C(=O)N3C(C)(C)CC2C)C(C#N)=C(N)Oc2cc(O)ccc21 (stereo not given),.,25µM,?,.,?,.
O=C(Nc1ccccc1Cl)c1cc(C2CCCN(C(=O)CCCc3ccccc3)C2)on1 (stereo not given),/,?,.,.,.,.
COc1ccccc1C(=O)NCC(c1cccnc1)N1CCc2ccccc2C1 (stereo not given),/,20.6µM,/,/,/,23.1µM
COc1ccc(CNC(=O)C2Cc3c(-c4ccccc4)ccnc3O2)cc1OC (stereo not given),/,?,.,.,.,?
C=C1/C=C(\C)C(C)(O)CC(O)CC(=O)C(O)C(O)C(C)CC(C)OC(=O)/C(C)=C/CC/C=C/C(OC)C(O)CC(C)C1 (stereo not given),15µM,?,.,-53,.,?
Fc1cnc(N/N=C/c2ccc(-c3ccc(Br)cc3)o2)nc1N1CCOCC1,11.6µM,.,.,.,.,.
COc1cccc(NC(=O)c2cc(-c3ccccn3)nc3ccccc23)c1,?,?,.,.,.,?
COc1ccc(OC)c(CCNC(=O)c2ccc(CS(=O)Cc3ccc(Cl)cc3)o2)c1 (stereo not given),.,?,.,?,.,23µM
COc1ccc(NC(C)=O)cc1CNC(=O)COc1ccccc1C(=O)Nc1cccc(C)c1C,.,4.11µM,.,.,.,?
Cc1cc(C)cc(NC(=O)N2CCC(C(N)=O)(N3CCCCC3)CC2)c1,/,.,/,/,/,.
O=C1CCCN1c1ccc(S(=O)(=O)NCCc2ccc(Cl)cc2)cc1,.,?,?,.,.,?
c1ccc(-c2ccc(-c3nc(-c4ccccn4)no3)cc2)cc1,?,10µM,13µM,.,10µM,12µM
CC1=NN(c2ccccc2)C(=O)/C1=C\C=C\c1ccccc1,18µM,7.3µM,3.7µM,/,4.1µM,4.6µM
CCCC1NC(=O)c2cccnc2-n2c1nc1ccc(OC)cc1c2=O (stereo not given),/,.,.,.,.,.
CN(Cc1c(F)cccc1Cl)C(=O)c1ccc2ccccc2n1,.,?,.,.,.,?
Cn1nnnc1SCCCNCc1cccc(OCc2ccccc2Cl)c1,/,16.4µM,/,/,/,18.4µM
Cc1ccc(S(=O)(=O)N2CCN(c3ncnc4c3cnn4-c3ccccc3)CC2)cc1,.,.,.,.,.,.
O=C1c2ccccc2C(c2nnnn2-c2ccc3c(c2)OCCO3)N1CCc1ccccc1F (stereo not given),/,?,.,.,.,14.6µM
CC(C)(C)NC(=O)C(c1cccc2ccccc12)n1c(=O)c(-c2ccccc2)nc2ccccc21 (stereo not given),/,0.13µM,.,.,.,20.6µM
COc1cccc(COCC(O)CN2CCC(C(N)=O)CC2)c1 (stereo not given),.,.,.,.,.,.
Cc1ccc2cc(CN(Cc3ccc(F)cc3)Cc3nnnn3C3CCCC3)c(=O)[nH]c2c1,?,?,?,-61,?,29µM
COc1ccc(S(=O)(=O)N2CCOC23CCN(S(=O)(=O)c2ccc(F)cc2C)CC3)cc1,.,23µM,.,.,.,?
